# Source: PubChem BioAssay
# TIM10 inh: TIM10 yeast growth inhibition | S. cerevisiae TIM10 strain growth, BacTiter-Glo luminescence, 24 h | actives 1.4% (n = 330,000) | AID 463195 | inhibition, % at 10 µM;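 active means inhibition of 40% or more at the single tested concentration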;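 further: wild-type TIM10 isogenic control strain grown at permissive 25 °C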
# SKKanGAS inh: inhibitors of SKKanGAS S. pyogenes growth in kanamycin (SK-promoter or general growth effect). BacTiter-Glo, 6 h. inhibition, % at 7.5 µM. actives 1.3% (n = 300,000). AID 1662;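 active means mean replicate score, as percent of positive control median, at least 50; inconclusive means mean below 50 but one replicate at or above 50; inactive means mean and every replicate below 50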;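 further: strain carries kanamycin resistance gene driven by streptokinase promoter and grows in 40 µg/ml kanamycin; loss of luminescence reflects streptokinase promoter inhibition or plain growth inhibition; 0% = median of DMSO wells and 100% = positive control at its reference dose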
# PfHsp90 set2: inhibits growth of yeast expressing Plasmodium falciparum Hsp90; inhibition, % at 9.4 µM; AID 504621; S. cerevisiae expressing PfHsp90, BacTiter-Glo ATP, 48 h; yeast lacking PDR1 and PDR3 efflux regulators; actives 0.32% (n = 310,000);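 active means every replicate shows inhibition above about 80%, whatever the replicate mean, limit read from the data; inconclusive means mean inhibition reaches the set limit but some replicate falls short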;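 further: 0% = DMSO neutral controls and 100% = 20 µM radicicol positive controls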
# tim10-1 inh: tim10-1 yeast growth inhibition. S. cerevisiae tim10-1 ts strain growth, BacTiter-Glo, 24 h. inhibition, % at 20 µM. actives 2.2% (n = 330,000);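 active means inhibition of at least 40%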;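 further: mutant grown at 25 °C; 0% = DMSO wells with yeast and 100% = wells holding no yeast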
# tim23-1 inh: tim23-1 yeast growth inhibition | S. cerevisiae tim23-1 growth, BacTiter-Glo luminescence, 24 h | inhibition, % at 20 µM | actives 1.3% (n = 330,000) | AID 463212;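 active means growth inhibition of the mutant yeast at or above 50%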;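 further: temperature-sensitive mutant grown at 25 °C; plate controls were DMSO-treated mutant yeast for no effect and medium wells lacking yeast for full effect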
# tim10-1 confirm: tim10-1 yeast growth inhibition, confirmed | S. cerevisiae tim10-1 ts strain growth, BacTiter-Glo, 24 h | shares compounds with tim10-1 inh | inhibition, % at 20 µM | actives 56% (n = 7,400);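 active means inhibition of yeast growth at or above a set limit in either of two repeat tests at 20 µM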;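 further: tim10-1 mutant grown at permissive 25 °C to find synthetic lethal compounds; 0% = DMSO yeast wells and 100% = medium wells without yeast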
# The depositor's hits bear a star; ? = inconclusive; . = not tested or not shown. In the library only some 4.4% were active in any assay of this set; here they are far more common.
SMILES,TIM10 inh,SKKanGAS inh,PfHsp90 set2,tim10-1 inh,tim23-1 inh,tim10-1 confirm
O=C1c2ccccc2C(=O)N1C1C(=O)N2CCSC12C(=O)OCc1ccccc1 (stereo not drawn),.,.,5,.,.,.
c1ccc(CSc2nc3ccccc3[nH]2)cc1,18,-4,-12,-12,12,.
COc1ccc(N(C)S(=O)(=O)c2cccc(C(=O)Nc3nc4ccccc4[nH]3)c2)cc1,38,24,0,41*,35,27
COc1ccccc1-c1nn2c(C3COc4ccccc4O3)nnc2s1 (stereo not drawn),35,24,.,46*,46,48*
CC(OC(=O)CC1Sc2ccccc2NC1=O)C(=O)N(C)Cc1ccccc1 (stereo not drawn),.,.,-3,.,.,.
CCOC(=O)c1c(CN(C)C)n(-c2ccccc2)c2cc(Br)c(OC)cc12,24,-4,24,28,31,.
Oc1[nH]c2c(Cl)cc(Cl)cc2c1N=NC(=S)NCC1CCCO1 (stereo not drawn),25,95*,-28,46*,32,20
Cc1onc(-c2ccccc2Cl)c1C(=O)N1CCN(c2nc3ccccc3s2)CC1,33,8,2,49*,32,29
COc1ccccc1/C=C/[C@@H]1C[C@H]2CN(Cc3cccc(Cl)c3)C(=O)[C@]23CCCN13,20,-1,-12,43*,27,26
Clc1cccc(Cl)c1/C=N/Nc1c(Cl)cncc1Cl,36,30,2,28,-5,.
c1ccc(-c2nc(CSc3n[nH]c(-c4cccs4)n3)cs2)cc1,37,-13,5,42*,39,34*
Cc1cc(Nc2ccccc2Cl)nc(-c2ccccc2O)n1,21,0,-20,53*,32,41*
COC(=O)c1ccccc1NC(=O)c1sc(=S)n(C)c1N,35,-7,-22,46*,30,22
Cc1cc(Cl)c2oc(C(=O)N(C)C3CCOC3)c(C)c2c1 (stereo not drawn),-10,-6,2,41*,40,-10
CCN(CC(=O)Nc1ccc2c(c1)OCCO2)C(=O)/C=C/c1cccc(Br)c1,7,-11,-14,19,31,.
COc1cc2oc(=O)cc(-c3ccc(-c4ccc(CO)cc4)cc3)c2c(OC)c1OC,0,.,38,11,20,.
Cc1nc([N+](=O)[O-])c(C(=O)OCc2cccc(Br)c2)n1C,7,-1,.,43*,10,33*
Cc1ccccc1-c1nc(CS(=O)CC(=O)NCCc2ccc(Cl)cc2)c(C)o1 (stereo not drawn),7,-5,3,44*,26,-7
CCOc1cc(N2CCOCC2)c(OCC)cc1NC(=O)c1ccccc1C,-4,-16,16,9,12,.
FC(F)(F)c1cccc(NC(=S)NCc2ccc(Cl)cc2)c1,39,73*,10,43*,8,18
CCC1Oc2ccccc2N(CC(=O)NCc2cccs2)C1=O (stereo not drawn),2,4,-1,8,10,.
COc1cccc(CN2CCN(C(=O)c3ccc(-c4ccccc4)cc3)CC2)c1OC,39,0,0,44*,31,27
CCn1c(COc2cccc(C)c2)nnc1SCC(=O)CC(=O)Nc1ccccc1OC,19,.,3,48*,21,13
CCN(CC(=O)Nc1ccc(OC)cc1)C(=O)Cc1ccsc1,10,.,-6,1,-1,.
CCOc1ccccc1Nc1nc(-c2sc(NC(=O)c3ccco3)nc2C)cs1,1,43,-6,17,31,.
SMILES,TIM10 inh,SKKanGAS inh,PfHsp90 set2,tim10-1 inh,tim23-1 inh,tim10-1 confirm
COc1cc(/C=C/c2ccc3cccc(OC)c3n2)c(O)c([N+](=O)[O-])c1,21,2,-2,20,19,.
Cc1cccc2c1N(CCCOc1ccc(C(C)(C)C)cc1)C(=O)C2=O,27,22,-18,40*,47,19
O=C(COC(=O)CCC(=O)c1cccs1)NC1CCCCC1,-6,.,9,3,12,.
Cc1cc(NS(=O)(=O)c2ccc(NC(=O)COc3cc(C)c(Cl)c(C)c3)cc2)no1,7,.,-51,4,5,.
Cn1c(CNC(=O)c2ccco2)nnc1SCC(=O)c1ccc(Br)cc1,-13,9,19,2,14,.
N/C(=N\OC(=O)CCCOc1ccccc1)c1ccc([N+](=O)[O-])cc1,28,-8,16,55*,23,42*
COc1cc(C(=O)Nc2ccc(Cl)c([N+](=O)[O-])c2)cc(OC)c1OC,-11,3,-32,2,-16,.
Cc1ccc(C(=O)N2CCN(S(=O)(=O)N3CCCCC3)CC2)cc1,-15,3,10,-5,-10,.
CCCOc1cc(N)ccc1C(=O)OCCN(CC)CC,1,.,-7,-11,-10,.
O=S(=O)(c1ccc2c(c1)CCCN2)N1CCCC2CCCCC21 (stereo not drawn),18,12,-11,47*,45,26
Cc1cccc(N=Nc2cn[nH]c2-c2ccco2)c1,12,-28,-14,15,29,.
COc1ccc(-c2nnc3sc(-c4ccccn4)nn23)cc1,-8,-3,.,44*,30,21
CCN=C1S/C(=C/c2ccc(-c3ccc(F)cc3)o2)C(=O)N1CC,5,-6,17,45*,22,29*
CCOC(=O)c1cn[nH]c1NC(=S)Nc1ccc(Cl)cc1,40,44,.,41*,20,-27
COc1ccc(S(=O)(=O)N2CCN(CC(=O)Nc3sccc3C(N)=O)CC2)cc1OC,5,.,-1,16,10,.
COc1ccc(/C=N/Nc2ncnc3sc4c(c23)CCCC4)cc1OC,26,2,-14,41*,11,18
CCc1sc(C(=O)Nc2ncccc2C)cc1C,-15,-6,20,2,20,.
COc1ccc(Br)c(-c2nnc(CS(=O)(=O)c3ccccc3)o2)c1,24,-3,2,46*,48,39*
CCOc1ccccc1-c1nc(CN2CCN(C(=O)c3ccco3)CC2)c(C)o1,16,1,12,41*,39,22
Cc1[nH]n(-c2ccccc2)c(=O)c1C(c1ccccc1[N+](=O)[O-])C(C#N)C#N (stereo not drawn),31,14,-10,44*,43,33*
CC1CCC(NC(=O)CCCn2sc3ccccc3c2=O)CC1 (stereo not drawn),2,-1,10,41*,39,1
Cc1cccc(C2Nc3cccc4cccc(c34)N2)c1,36,5,-12,41*,41,24
Cc1ccc(-c2cc(-c3ccccc3)c(C#N)c(N)n2)o1,6,10,47,50*,19,27
N/C(=N\OC(=O)c1cccs1)c1cccnc1,10,0,6,-22,5,.
O=[N+]([O-])c1ccc(O)c(C=Nc2ccc3c(c2)OCCO3)c1,18,-11,31,4,39,.
